Among the data in PubChem BioAssay (NCATS) are Potency values, retold here.

Experiment in all cases: qHTS profiling for inhibitors of Plasmodium falciparum proliferation (AID 504749); note: nearly all actives have a fitted effect of over 60% in size
Common to all, as to conditions: P. falciparum in erythrocytes, SYBR Green DNA, 72 h; series mostly up to 12.8 µM

Experiment [1] has as its system CP185. Summed up:
(§1)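 Three-day growth assay of blood-stage parasites in erythrocytes (0.3% parasitemia, 2.5% hematocrit) at 37 C, 5% CO2, quantified by SYBR Green DNA staining after overnight detergent lysis.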

Experiment [2] concerns CP194. In a few lines:
as §1

For experiment [3], the system named is CP201. Summed up: as §1
Experiment [4] concerns CP203. In a few lines:
as §1

For experiment [5], the system named is CP211. In a few lines:
as §1

The test system of experiment [6] is CP252. In a few lines: as §1
Experiment [7] deals with CP260. Summed up: as §1
In experiment [8] the test system is CP268. In a few lines:
as §1

In experiment [9] the test system is CP286. In a few lines:
as §1

Experiment [10] concerns CP291. In a few lines:
as §1

In experiment [11] the test system is CP305. Summed up: as §1
The test system of experiment [12] is CP325. Summed up: as §1
In experiment [13] the test system is CP329. In a few lines:
as §1

The test system of experiment [14] is DFO2036. Summed up:
as §1

Experiment [15] deals with DIV14. In a few lines: as §1
For experiment [16], the system named is DIV30. In a few lines: as §1
For experiment [17], the system named is ECU. In a few lines: as §1
The subject of experiment [18] is HB3. In a few lines:
as §1

Experiment [19] deals with ICS. Summed up: as §1
Experiment [20] has as its system TAB113. In a few lines: as §1

Results filed as inconclusive are left out. The source made the active and inactive calls. Calls come from the whole dose curve; as a rule, active = well fitted inhibition curve with a large enough effect; inconclusive = small, poorly fitted or top-dose-only effect; inactive = flat fitted curve, though single readings scatter.
Potency is the fitted concentration of half-maximal effect.

Consider `COCC(=O)Nc1c(I)c(C(=O)NC[C@@H](O)CO)c(I)c(C(=O)N(C)C[C@@H](O)CO)c1I`, for which the Potency entry in experiment [1], in [2], in experiment [3], in [4], in [5] and in [6] was “inactive” throughout. Also, the Potency result in [7], in experiment [8], in [9], in experiment [10], in experiment [11] and in experiment [12] was “inactive” in each case. The Potency result in experiment [13], in experiment [14], in [15], in experiment [16], in experiment [17] and in experiment [18] was “inactive” in each case. In addition, the Potency result in [19] and in [20] was “inactive” each time.

As to `CCCC[C@H](CC)CN1CN(C[C@@H](CC)CCCC)CC(C)(N)C1`, the Potency entry in [1], in experiment [2], in [3], in [4], in experiment [5] and in experiment [6] was “inactive” each time. The Potency result in experiment [8], in experiment [10], in [11], in experiment [12], in [13] and in [14] was “inactive” each time. In addition, the Potency entry in [15], in experiment [16], in [17], in [18] and in [20] was “inactive” throughout. Besides, the Potency in experiment [7] was 3.55 µM (active); in experiment [19], 4.47 µM (active).

For the molecule `CC[C@H](CO)NCCN[C@@H](CC)CO`, the Potency entry in experiment [1], in experiment [2], in experiment [3], in [4], in [5] and in [6] was “inactive” in each case. Further, the Potency entry in [7], in [8], in experiment [9], in experiment [10], in experiment [11] and in experiment [12] was “inactive” in each case. Besides, the Potency entry in [13], in experiment [14], in experiment [15], in experiment [16], in experiment [18] and in experiment [19] was “inactive” throughout. In [20], the Potency result was “inactive”.

Take `NC(=O)c1cc[n+](CC2=C(C(=O)[O-])N3C(=O)[C@@H](NC(=O)Cc4cccs4)[C@@H]3SC2)cc1`: the Potency entry in experiment [1], in experiment [2], in experiment [3], in experiment [5], in experiment [6] and in experiment [7] was “inactive” throughout. The Potency entry in experiment [8], in experiment [9], in [11], in [12], in experiment [13] and in experiment [14] was “inactive” in each case. For the same molecule, the Potency result in [15], in experiment [16], in [17], in experiment [18], in experiment [19] and in experiment [20] was “inactive” each time.

Regarding `NC(=O)c1ccc[n+]([C@@H]2O[C@H](COP(=O)([O-])OP(=O)(O)OC[C@H]3O[C@@H](n4cnc5c(N)ncnc54)[C@@H](O)[C@@H]3O)[C@@H](O)[C@@H]2O)c1`, the Potency entry in experiment [1], in experiment [2], in [3], in experiment [4], in experiment [5] and in experiment [6] was “inactive” in each case. Also, the Potency result in experiment [7], in experiment [8], in experiment [9], in experiment [10], in [11] and in experiment [12] was “inactive” in each case. The Potency entry in [13], in experiment [14], in [15], in experiment [16], in [17] and in [18] was “inactive” throughout. Besides, the Potency result in experiment [19] and in experiment [20] was “inactive” throughout.

With `NS(=O)(=O)c1cc2c(cc1Cl)N[C@@H](CC1CCCC1)NS2(=O)=O`, the Potency entry in [1], in [2], in experiment [3], in [4], in experiment [5] and in [6] was “inactive” each time. Also, the Potency result in [7], in experiment [8], in experiment [9], in experiment [10], in [11] and in experiment [12] was “inactive” in each case. The Potency entry in experiment [13], in experiment [14], in experiment [15], in experiment [16], in experiment [17] and in [18] was “inactive” each time. In addition, the Potency entry in experiment [19] and in [20] was “inactive” throughout.

For `CCC(=O)O[C@@]1(C(=O)SCF)[C@@H](C)C[C@H]2[C@@H]3C[C@@H](F)C4=CC(=O)C=C[C@@]4(C)[C@]3(F)[C@@H](O)C[C@]21C`, the Potency result in experiment [2], in experiment [3], in [4], in [5], in experiment [8] and in experiment [9] was “inactive” throughout. The Potency entry in [10], in [11], in [12] and in experiment [13] was “inactive” each time. Besides, in experiment [19], the Potency was 2.51 µM (active).

As for `CC(=O)OCC(=O)[C@@]1(O)CC[C@@H]2[C@H]3CCC4=CC(=O)C=C[C@]4(C)[C@]3(F)[C@@H](O)C[C@@]21C`, the Potency result in experiment [1], in experiment [2], in [3], in experiment [4], in experiment [5] and in [6] was “inactive” in each case. For the same molecule, the Potency entry in experiment [7], in experiment [8], in experiment [9], in experiment [10], in [11] and in experiment [12] was “inactive” each time. Moreover, the Potency result in experiment [13], in experiment [14], in [15], in experiment [16], in experiment [17] and in experiment [18] was “inactive” in each case. In addition, the Potency result in experiment [19] and in [20] was “inactive” throughout.

As to `NS(=O)(=O)c1cc2c(cc1Cl)N[C@@H](C(Cl)Cl)NS2(=O)=O`, the Potency entry in experiment [1], in experiment [2], in experiment [3], in experiment [4], in experiment [5] and in experiment [6] was “inactive” in each case. The Potency result in [7], in [8], in experiment [9], in experiment [10], in experiment [11] and in experiment [12] was “inactive” in each case. For the same molecule, the Potency result in [13], in experiment [14], in [15], in experiment [16], in experiment [17] and in [18] was “inactive” in each case. For the same molecule, the Potency result in experiment [19] and in experiment [20] was “inactive” each time.

As to `Cc1ccc(S(=O)(=O)NC(=O)NN2C[C@H]3CCC[C@@H]3C2)cc1`, the Potency result in experiment [1], in experiment [2], in experiment [3], in experiment [4], in experiment [5] and in experiment [6] was “inactive” throughout. Moreover, the Potency result in experiment [7], in experiment [8], in [9], in [10], in experiment [11] and in experiment [12] was “inactive” in each case. The Potency entry in experiment [13], in experiment [14], in [15], in [17], in experiment [18] and in experiment [19] was “inactive” in each case. Further, in experiment [20], the Potency entry is “inactive”.

Turning to `NS(=O)(=O)c1cc2c(cc1C(F)(F)F)N[C@H](Cc1ccccc1)NS2(=O)=O`, the Potency entry in [1], in experiment [2], in [3], in experiment [4], in experiment [5] and in experiment [6] was “inactive” throughout. The Potency entry in experiment [7], in experiment [8], in [9], in [10], in [11] and in [12] was “inactive” throughout. Besides, the Potency result in [13], in experiment [14], in [15], in experiment [16], in experiment [17] and in experiment [18] was “inactive” in each case. For the same molecule, the Potency entry in experiment [19] and in [20] was “inactive” throughout.

As to `CCC[C@@H]1O[C@@H]2C[C@@H]3[C@H]4CCC5=CC(=O)C=C[C@@]5(C)[C@H]4[C@H](O)C[C@@]3(C)[C@@]2(C(=O)CO)O1`, the Potency in experiment [6] was 11.2 µM (active); in [15] it was 9.53 µM (active); in [17], 7.08 µM (active); in experiment [19], 6.31 µM (active). Besides, the Potency entry in [8], in experiment [11] and in experiment [13] was “inactive” each time.
